Consider 37 targets from the supplement of paper PMC10849652.

Targets with a hit are over-represented here; the source holds about 7,900 in all. About 0.6% of all pairs of compound and target were hits. Unmarked numbers belong to inactive results.

Chain of UniProt Q9BTW9 (Q9BTW9 whole entry, looked up): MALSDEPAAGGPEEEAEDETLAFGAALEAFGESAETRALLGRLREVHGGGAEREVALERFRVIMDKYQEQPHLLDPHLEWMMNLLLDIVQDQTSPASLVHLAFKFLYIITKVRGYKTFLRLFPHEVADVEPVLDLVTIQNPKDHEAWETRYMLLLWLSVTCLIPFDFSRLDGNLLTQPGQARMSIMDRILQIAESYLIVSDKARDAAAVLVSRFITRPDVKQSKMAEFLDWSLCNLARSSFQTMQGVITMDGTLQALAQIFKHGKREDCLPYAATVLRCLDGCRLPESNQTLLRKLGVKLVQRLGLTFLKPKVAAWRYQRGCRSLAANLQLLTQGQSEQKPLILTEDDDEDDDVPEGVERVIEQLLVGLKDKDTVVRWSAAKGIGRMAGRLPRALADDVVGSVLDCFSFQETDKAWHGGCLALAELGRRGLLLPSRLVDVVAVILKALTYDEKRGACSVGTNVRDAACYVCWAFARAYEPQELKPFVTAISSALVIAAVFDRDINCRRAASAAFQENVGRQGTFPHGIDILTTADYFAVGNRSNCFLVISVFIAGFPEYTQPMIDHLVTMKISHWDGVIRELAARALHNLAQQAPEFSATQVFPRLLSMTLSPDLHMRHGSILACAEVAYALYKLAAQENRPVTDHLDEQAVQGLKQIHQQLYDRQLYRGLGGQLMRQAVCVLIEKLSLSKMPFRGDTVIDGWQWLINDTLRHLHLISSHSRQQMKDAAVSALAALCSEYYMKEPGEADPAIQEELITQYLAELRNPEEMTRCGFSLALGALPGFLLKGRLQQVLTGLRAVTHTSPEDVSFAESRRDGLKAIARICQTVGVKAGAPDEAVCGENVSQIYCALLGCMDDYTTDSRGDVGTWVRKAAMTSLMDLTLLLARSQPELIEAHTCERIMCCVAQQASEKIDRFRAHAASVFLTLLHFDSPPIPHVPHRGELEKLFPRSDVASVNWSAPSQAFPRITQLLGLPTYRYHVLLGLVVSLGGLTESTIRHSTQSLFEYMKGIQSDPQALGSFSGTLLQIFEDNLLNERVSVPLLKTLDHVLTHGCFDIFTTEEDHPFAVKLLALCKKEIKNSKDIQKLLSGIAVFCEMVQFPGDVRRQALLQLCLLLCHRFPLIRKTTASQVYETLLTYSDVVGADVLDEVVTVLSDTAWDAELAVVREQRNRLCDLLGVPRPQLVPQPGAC
Chain of UniProt Q9C0B7 (Q9C0B7 whole entry, looked up): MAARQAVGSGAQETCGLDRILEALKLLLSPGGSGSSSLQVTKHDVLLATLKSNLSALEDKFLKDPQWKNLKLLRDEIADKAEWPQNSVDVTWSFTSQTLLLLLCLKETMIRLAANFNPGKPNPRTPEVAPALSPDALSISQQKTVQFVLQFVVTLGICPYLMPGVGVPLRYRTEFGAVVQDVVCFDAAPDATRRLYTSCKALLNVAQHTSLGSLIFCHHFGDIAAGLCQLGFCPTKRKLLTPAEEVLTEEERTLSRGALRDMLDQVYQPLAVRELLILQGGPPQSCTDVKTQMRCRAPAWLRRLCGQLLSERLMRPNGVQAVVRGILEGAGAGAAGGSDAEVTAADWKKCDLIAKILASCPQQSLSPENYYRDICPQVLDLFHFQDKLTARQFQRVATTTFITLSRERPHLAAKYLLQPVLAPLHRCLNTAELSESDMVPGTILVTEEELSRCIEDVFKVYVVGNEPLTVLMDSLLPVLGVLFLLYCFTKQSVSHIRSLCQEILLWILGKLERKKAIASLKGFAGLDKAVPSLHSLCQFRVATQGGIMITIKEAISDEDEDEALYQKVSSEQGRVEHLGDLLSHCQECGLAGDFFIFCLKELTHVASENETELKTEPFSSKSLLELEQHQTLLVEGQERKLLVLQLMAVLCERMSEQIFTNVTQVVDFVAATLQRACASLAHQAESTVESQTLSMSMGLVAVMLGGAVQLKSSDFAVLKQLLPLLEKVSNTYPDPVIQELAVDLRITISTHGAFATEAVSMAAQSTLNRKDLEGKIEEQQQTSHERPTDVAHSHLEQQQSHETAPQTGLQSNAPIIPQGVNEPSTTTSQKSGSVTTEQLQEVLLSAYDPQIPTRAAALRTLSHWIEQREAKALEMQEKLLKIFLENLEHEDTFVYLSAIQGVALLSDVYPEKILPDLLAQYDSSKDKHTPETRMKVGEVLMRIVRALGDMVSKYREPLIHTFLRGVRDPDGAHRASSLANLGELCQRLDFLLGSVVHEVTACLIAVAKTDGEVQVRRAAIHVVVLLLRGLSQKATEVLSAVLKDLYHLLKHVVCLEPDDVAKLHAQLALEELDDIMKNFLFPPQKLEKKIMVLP
Chain of UniProt Q8TC07 (Q8TC07 whole entry, looked up): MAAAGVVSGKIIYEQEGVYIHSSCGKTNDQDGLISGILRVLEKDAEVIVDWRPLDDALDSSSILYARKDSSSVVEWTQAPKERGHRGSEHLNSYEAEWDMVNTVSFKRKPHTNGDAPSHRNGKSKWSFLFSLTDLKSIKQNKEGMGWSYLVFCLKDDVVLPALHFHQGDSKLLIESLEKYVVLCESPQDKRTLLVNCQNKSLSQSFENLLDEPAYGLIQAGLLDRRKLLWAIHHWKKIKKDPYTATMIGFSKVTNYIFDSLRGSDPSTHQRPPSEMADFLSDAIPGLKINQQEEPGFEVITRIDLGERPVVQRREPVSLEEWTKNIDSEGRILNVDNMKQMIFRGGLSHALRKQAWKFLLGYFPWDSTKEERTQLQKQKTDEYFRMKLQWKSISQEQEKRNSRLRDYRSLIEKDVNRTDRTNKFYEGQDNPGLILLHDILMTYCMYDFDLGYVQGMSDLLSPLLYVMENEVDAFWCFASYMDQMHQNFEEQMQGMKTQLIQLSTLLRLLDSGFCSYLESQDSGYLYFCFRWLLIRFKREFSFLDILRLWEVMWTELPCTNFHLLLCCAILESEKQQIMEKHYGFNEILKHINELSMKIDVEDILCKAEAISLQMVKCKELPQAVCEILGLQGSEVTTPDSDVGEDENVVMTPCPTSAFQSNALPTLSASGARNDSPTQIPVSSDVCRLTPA
Chain of UniProt Q9H2K8 (Q9H2K8 whole entry, looked up): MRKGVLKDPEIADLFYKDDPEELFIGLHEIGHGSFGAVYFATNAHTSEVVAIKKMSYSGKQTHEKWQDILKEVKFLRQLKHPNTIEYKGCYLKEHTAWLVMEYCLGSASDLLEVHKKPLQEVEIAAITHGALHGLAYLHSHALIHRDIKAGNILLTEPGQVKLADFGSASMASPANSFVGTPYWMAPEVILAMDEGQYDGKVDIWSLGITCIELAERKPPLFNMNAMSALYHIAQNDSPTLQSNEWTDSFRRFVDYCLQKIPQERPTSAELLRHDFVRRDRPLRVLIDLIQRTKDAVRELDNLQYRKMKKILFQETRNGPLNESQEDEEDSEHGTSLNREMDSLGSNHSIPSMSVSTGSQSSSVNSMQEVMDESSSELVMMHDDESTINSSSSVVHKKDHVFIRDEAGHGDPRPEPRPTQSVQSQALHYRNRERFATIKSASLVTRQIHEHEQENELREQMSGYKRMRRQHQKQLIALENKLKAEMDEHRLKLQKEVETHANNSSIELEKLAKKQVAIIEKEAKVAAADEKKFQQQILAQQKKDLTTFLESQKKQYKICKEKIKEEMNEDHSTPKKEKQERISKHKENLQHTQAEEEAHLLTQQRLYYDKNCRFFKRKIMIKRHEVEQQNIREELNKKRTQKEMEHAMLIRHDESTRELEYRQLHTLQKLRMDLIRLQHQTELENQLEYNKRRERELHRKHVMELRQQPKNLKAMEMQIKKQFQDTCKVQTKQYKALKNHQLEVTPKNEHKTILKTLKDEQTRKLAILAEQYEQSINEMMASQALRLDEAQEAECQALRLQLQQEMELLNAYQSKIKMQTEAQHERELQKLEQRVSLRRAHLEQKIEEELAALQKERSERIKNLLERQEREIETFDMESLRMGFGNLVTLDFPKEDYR
Chain of UniProt Q9Y5X1 (Q9Y5X1 whole entry, looked up): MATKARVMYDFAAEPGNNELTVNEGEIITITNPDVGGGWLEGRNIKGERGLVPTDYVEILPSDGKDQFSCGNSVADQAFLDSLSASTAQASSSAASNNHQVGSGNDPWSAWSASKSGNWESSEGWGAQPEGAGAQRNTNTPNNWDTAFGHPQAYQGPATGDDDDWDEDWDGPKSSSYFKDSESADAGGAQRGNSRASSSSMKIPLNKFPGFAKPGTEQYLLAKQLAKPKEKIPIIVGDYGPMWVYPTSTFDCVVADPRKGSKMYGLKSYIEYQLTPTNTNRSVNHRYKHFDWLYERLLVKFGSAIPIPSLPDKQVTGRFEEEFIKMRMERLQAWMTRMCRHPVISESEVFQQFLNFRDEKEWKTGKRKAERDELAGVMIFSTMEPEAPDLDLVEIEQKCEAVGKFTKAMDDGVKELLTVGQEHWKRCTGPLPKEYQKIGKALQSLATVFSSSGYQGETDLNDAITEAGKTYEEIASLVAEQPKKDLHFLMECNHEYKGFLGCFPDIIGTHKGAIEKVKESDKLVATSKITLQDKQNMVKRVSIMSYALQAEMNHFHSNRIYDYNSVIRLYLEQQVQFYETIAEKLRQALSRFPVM
Chain of UniProt Q92844 (Q92844 whole entry, looked up): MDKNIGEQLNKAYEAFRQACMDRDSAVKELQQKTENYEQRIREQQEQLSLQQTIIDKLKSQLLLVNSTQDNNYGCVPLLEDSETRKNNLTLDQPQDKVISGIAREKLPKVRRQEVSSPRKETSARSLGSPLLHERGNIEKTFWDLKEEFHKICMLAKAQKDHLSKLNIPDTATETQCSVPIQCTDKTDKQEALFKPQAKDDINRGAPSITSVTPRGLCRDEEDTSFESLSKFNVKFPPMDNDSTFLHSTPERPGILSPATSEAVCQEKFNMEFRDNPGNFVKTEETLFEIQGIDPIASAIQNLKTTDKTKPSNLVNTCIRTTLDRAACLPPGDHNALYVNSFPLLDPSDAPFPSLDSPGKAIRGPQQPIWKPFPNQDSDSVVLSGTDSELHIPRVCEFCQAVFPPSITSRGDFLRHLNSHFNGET
Chain of UniProt O00193 (O00193 whole entry, looked up): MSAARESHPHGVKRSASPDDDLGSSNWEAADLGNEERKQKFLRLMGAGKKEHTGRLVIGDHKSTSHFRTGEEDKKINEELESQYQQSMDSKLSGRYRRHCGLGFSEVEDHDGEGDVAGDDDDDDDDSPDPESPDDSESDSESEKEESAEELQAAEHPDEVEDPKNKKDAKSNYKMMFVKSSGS

Compound in the first assay: CC(C)(O)CC(=O)NCCn1ccc2ncnc(Nc3ccc(Oc4cccc(C(F)(F)F)c4)c(Cl)c3)c21
Kind of assay: log2 fold change, soluble protein after heating vs DMSO (PISA); higher = thermal stabilisation; K562 cells, 10 uM, 30 min; active = over 0.2 and 3.5 SD of the protein, either way, in both replicates (recomputed). The procedure, abridged: (§1)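 Soluble protein was defined as the supernatant after 21,000xg for 90 min. It came from K562 cells at 2×10^6 cells/mL given 10 μM compound for 30 min, heated in aliquots for 3 min across 48°C-58°C, pooled, and extracted in PBS with 0.5% NP-40 at 4°C, and was quantified by TMTpro 16plex LC-MS/MS with equalised channel sums. Thermal stability against control samples, from duplicates, is reported as log2 fold change.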
For TIMM13 (UniProt Q9Y5L4), the log2 fold change was -0.145.

With SLC25A38 (UniProt Q96DW6), the log2 fold change is 0.035.

Take SMARCA5 (UniProt O60264): the log2 fold change was -0.113.

On to TEX30 (UniProt Q5JUR7), for which the log2 fold change is -0.251.

As to SMG1 (UniProt Q96Q15), the log2 fold change is 0.002.

With SNRPD3 (UniProt P62318), the log2 fold change is 0.208.

For SUPT5H (UniProt O00267), the log2 fold change is -0.065.

With SPAST (UniProt Q9UBP0), the log2 fold change was -0.157.

With TBCD (UniProt Q9BTW9), the log2 fold change is -0.034.

Take SMAP (UniProt O00193): the log2 fold change was -0.004.

Turning to SPR (UniProt P35270), the log2 fold change was -0.038.

Consider TAOK3 (UniProt Q9H2K8), for which the log2 fold change is -0.011.

Turning to SP3 (UniProt Q02447), the log2 fold change was 0.022.

As to STOM (UniProt P27105), the log2 fold change was 0.004.

Regarding TJP1 (UniProt Q07157), the log2 fold change is -0.02.

Consider SLC30A10 (UniProt Q6XR72), for which the log2 fold change was -0.079.

As to SPCS2 (UniProt Q15005), the log2 fold change was -0.016.

As to TM9SF4 (UniProt Q92544), the log2 fold change is -0.006.

Regarding STAT5B (UniProt P51692), the log2 fold change was -0.401.

SRSF10 (UniProt O75494): the log2 fold change is 0.218.

Turning to SNX12 isoform 1 (UniProt Q9UMY4), the log2 fold change was -0.068.

For TBC1D15 isoform 3 (UniProt Q8TC07), the log2 fold change is -0.082.

With SYMPK (UniProt Q92797), the log2 fold change was -0.296.

On to TBC1D23 (UniProt Q9NUY8), for which the log2 fold change is -0.098.

On to SMAP2 (UniProt Q8WU79), for which the log2 fold change was -0.039.

Take SNX5 (UniProt Q9Y5X3): the log2 fold change is -0.304 (active).

Regarding SNX9 (UniProt Q9Y5X1), the log2 fold change was 0.002.

As for SRPRB (UniProt Q9Y5M8), the log2 fold change was -0.055.

Consider TANGO6 (UniProt Q9C0B7), for which the log2 fold change is -0.153.

Turning to TGFBRAP1 (UniProt Q8WUH2), the log2 fold change is -0.108.

For TANK (UniProt Q92844), the log2 fold change was -0.024.

Regarding TBRG4 (UniProt Q969Z0), the log2 fold change is -0.578 (active).

TERF2IP (UniProt Q9NYB0): the log2 fold change is 0.034.

As for STK25 (UniProt O00506), the log2 fold change was -0.039.

SLC27A4 (UniProt Q6P1M0): the log2 fold change was 0.072.

As to SMC5 (UniProt Q8IY18), the log2 fold change is 0.029.

Take SLC30A7 (UniProt Q8NEW0): the log2 fold change is -0.075.

Compound in the next assay: CC(C)C1=C2N=C(C=C(N2N=C1)NCC3=CC=CC=C3)NCCCCCCN
The assay is described as above. The method, boiled down: as §1
Turning to TIMM13 (UniProt Q9Y5L4), the log2 fold change is 0.048.

For the target SLC25A38 (UniProt Q96DW6), the log2 fold change is 0.049.

With SMARCA5 (UniProt O60264), the log2 fold change is -0.025.

In the case of TEX30 (UniProt Q5JUR7), the log2 fold change is -0.075.

For the target SMG1 (UniProt Q96Q15), the log2 fold change is 0.007.

As for SNRPD3 (UniProt P62318), the log2 fold change was 0.162.

Take SUPT5H (UniProt O00267): the log2 fold change is -0.046.

On to SPAST (UniProt Q9UBP0), for which the log2 fold change is -0.063.

As to TBCD (UniProt Q9BTW9), the log2 fold change is -0.083.

As to SMAP (UniProt O00193), the log2 fold change was 0.058.

For the target SPR (UniProt P35270), the log2 fold change is 0.035.

In the case of TAOK3 (UniProt Q9H2K8), the log2 fold change was 0.007.

For SP3 (UniProt Q02447), the log2 fold change was -0.006.

For STOM (UniProt P27105), the log2 fold change is -0.064.

On to TJP1 (UniProt Q07157), for which the log2 fold change was -0.003.

In the case of SLC30A10 (UniProt Q6XR72), the log2 fold change is 0.035.

SPCS2 (UniProt Q15005): the log2 fold change is -0.01.

For TM9SF4 (UniProt Q92544), the log2 fold change is -0.033.

STAT5B (UniProt P51692): the log2 fold change is -0.119.

Turning to SRSF10 (UniProt O75494), the log2 fold change is 0.002.

Take SNX12 isoform 1 (UniProt Q9UMY4): the log2 fold change is -0.09.

For TBC1D15 isoform 3 (UniProt Q8TC07), the log2 fold change is -0.326 (active).

SYMPK (UniProt Q92797): the log2 fold change is -0.026.

As to TBC1D23 (UniProt Q9NUY8), the log2 fold change is -0.45 (active).

Turning to SMAP2 (UniProt Q8WU79), the log2 fold change is 0.02.

Take SNX5 (UniProt Q9Y5X3): the log2 fold change is -0.224.

For SNX9 (UniProt Q9Y5X1), the log2 fold change was 0.014.

As to SRPRB (UniProt Q9Y5M8), the log2 fold change was -0.036.

Regarding TANGO6 (UniProt Q9C0B7), the log2 fold change was -0.098.

Turning to TGFBRAP1 (UniProt Q8WUH2), the log2 fold change is -0.424.

Consider TANK (UniProt Q92844), for which the log2 fold change was 0.007.

As for TBRG4 (UniProt Q969Z0), the log2 fold change was -0.624.

TERF2IP (UniProt Q9NYB0): the log2 fold change was -0.147.

Turning to STK25 (UniProt O00506), the log2 fold change is -0.02.

As for SLC27A4 (UniProt Q6P1M0), the log2 fold change was -0.11.

In the case of SMC5 (UniProt Q8IY18), the log2 fold change is 0.161.

As to SLC30A7 (UniProt Q8NEW0), the log2 fold change is -0.186.
